Most compounds without a hit are left out; they make up all but 4.1% or so of the library.
hcDAF-12 act: activators of H. contortus DAF-12 nuclear receptor | hit rate 1.4% among 370,000 | activation, % at 6.8 µM | AID 652067 | HEK293 hcDAF-12 lit1-tk-luc reporter, luminescence; 0% DMSO, 100% Δ7-dafachronic acid;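 active = activation above the mean of all tested compounds plus 3 SD, cut at about 5.5% in these data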;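 note: 100% = response to 3 µM Δ7-dafachronic acid high control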
DAX1 inh-1: inhibitors of DAX1 repression of SF-1 activated StAR promoter | HEK293T StAR-luciferase reporter, SF-1/DAX-1 repression relief | inhibition, % at 6.8 µM | hit rate 1.1% among 370,000 | AID 652010;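 active = inhibition above the mean over all tested compounds plus 3 SD, cut at about 3.6% in these data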;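 note: 0% = DAX-1 cells with DMSO and 100% = cells lacking DAX-1 with DMSO; higher inhibition means more luminescence from relief of DAX-1 repression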
DAX1 inh-2: NR0B1 (DAX1) inhibition; HEK293 Gal4-DAX1 luciferase reporter, luminescence; inhibition, % at 6.75 µM; hit rate 0.99% among 340,000;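 active = inhibition above the mean over all tested compounds plus 3 SD, cut at about 4.2% in these data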;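 note: 0% = DAX1-transfected cells with DMSO and 100% = empty-vector control cells with DMSO; inhibition shows as a rise in luminescence from relieved DAX1 repression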
Target sequence (P51843 207-470 limits assumed): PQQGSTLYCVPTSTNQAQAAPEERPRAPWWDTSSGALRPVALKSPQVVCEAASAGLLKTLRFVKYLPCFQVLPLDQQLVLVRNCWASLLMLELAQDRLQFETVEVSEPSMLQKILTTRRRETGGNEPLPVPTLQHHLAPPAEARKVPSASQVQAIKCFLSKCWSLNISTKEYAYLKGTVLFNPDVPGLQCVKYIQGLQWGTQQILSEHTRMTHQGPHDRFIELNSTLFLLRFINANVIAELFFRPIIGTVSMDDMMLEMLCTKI
hgDAF-12 ag: activates the H. glycines DAF-12 receptor ligand-binding domain | HEK293 GAL4-hgDAF12 UAS-luciferase reporter, agonist luminescence; normalized to butyrate control | activation, % at 6.8 µM | hit rate 1.8% among 370,000;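 active = activation above a cutoff set at the mean of all screened compounds plus 3 SD, cut at about 10% in these data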;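 note: 0% = DMSO wells and 100% = sodium butyrate wells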
ssDAF12 agonist: activates DAF-12 receptor from parasite S. stercoralis; hit rate 1% among 370,000; HEK293 ssDAF-12/GRIP1 lit1-tk-luc reporter, luminescence; % of 3 µM dafachronic acid response; activation, % at 6.8 µM; AID 652126;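 active = activation above the mean over all tested compounds plus 3 SD, cut at about 0.9% in these data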;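 note: 0% = DMSO-only wells and 100% = 3 µM delta7-dafachronic acid wells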
hgDAF12 conf: hgDAF-12 agonism, confirmation assay | shares compounds with hgDAF-12 ag | HEK293 GAL4-hgDAF12 luciferase reporter, agonist mode; percent of butyrate response | activation, % at 6.8 µM | hit rate 80% among 3,300 | AID 743050;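 active = mean activation over triplicate wells above the hit cutoff derived from the earlier primary screen, cut at about 11% in these data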;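 note: 0% = DMSO low control and 100% = 2 mM sodium butyrate high control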
LXRb DAF12 ctr: LXR-beta agonism as DAF-12 counter-screen | HEK293 Gal4-LXR luciferase reporter, 24 h | AID 743051 | 3,300 tested, under 10 active | shares compounds with hgDAF-12 ag | activation, % at 6.8 µM;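 active = mean activation of the triplicate above a set limit carried over from the primary screen, none filed active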
Target sequence (P55055 whole entry, looked up, the tested form may be a part): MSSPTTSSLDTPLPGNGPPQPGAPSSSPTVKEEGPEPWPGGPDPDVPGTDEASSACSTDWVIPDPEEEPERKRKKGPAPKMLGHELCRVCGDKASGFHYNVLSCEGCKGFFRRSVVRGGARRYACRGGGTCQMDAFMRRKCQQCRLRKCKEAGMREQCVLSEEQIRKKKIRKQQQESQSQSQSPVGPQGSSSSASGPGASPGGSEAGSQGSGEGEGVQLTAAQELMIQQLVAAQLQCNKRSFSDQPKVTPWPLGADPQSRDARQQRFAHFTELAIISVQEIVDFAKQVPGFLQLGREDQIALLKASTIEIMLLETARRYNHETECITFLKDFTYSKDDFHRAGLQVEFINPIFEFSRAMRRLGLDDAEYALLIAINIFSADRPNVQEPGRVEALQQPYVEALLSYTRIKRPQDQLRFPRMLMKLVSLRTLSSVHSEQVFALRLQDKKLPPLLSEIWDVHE
Numbers without * were called inactive; . = no result shown.

SMILES | hcDAF-12 act | DAX1 inh-1 | DAX1 inh-2 | hgDAF-12 ag | ssDAF12 agonist | hgDAF12 conf | LXRb DAF12 ctr
CC(C)C(=O)NNS(=O)(=O)c1ccccc1 | -0.8 | -0.2 | -0.6 | 1.4 | -1.3 | . | .
CCOC(=O)[C@@]12CCC3=C1N(CCC3)C(=O)[C@H](CC(=O)NCC13CC4CC(CC(C4)C1)C3)C2 | -1.5 | -0.3 | . | -3.0 | -1.0 | . | .
CC(C)(C)OC(=O)N1CCC2CCN(CCc3ccccc3)CC21 (stereo not given) | 0.2 | -0.9 | . | 1.2 | -1.6 | . | .
O=C(CNC(=O)c1ccc(-c2ccccc2)cc1)OCc1ccc(Br)cc1 | 1.6 | 0.3 | -0.5 | 13.3* | -0.4 | 6.5 | 0.2
CC(OC(=O)c1cccnc1SCc1cc(=O)n2ccccc2n1)c1ccccn1 (stereo not given) | 3.3 | -0.2 | 1.2 | -1.3 | -0.6 | . | .
COc1ccc(NC(=O)Nc2cccc(C)n2)cc1 | 2.0 | 2.3 | 1.7 | 17.2* | -0.6 | 12.5* | 0.5
O=C(Nc1cccnc1)c1sc2cccc(F)c2c1Cl | 6.0* | 4.1* | 1.0 | 17.1* | -0.9 | 14.8* | 0.4
C=CCCC1CN(Cc2ccc(OC)cc2)S(=O)(=O)c2c(cccc2N2CCCCC2)O1 (stereo not given) | 1.9 | -0.2 | . | 1.3 | -1.3 | . | .
Cc1nn(Cc2ccccc2Cl)c(Cl)c1C(=O)NCCc1ccccc1 | 2.6 | 4.0* | 2.9 | 16.9* | -0.2 | 15.1* | 0.7
COc1ccc(C2C(C(=O)Nc3cc(OC)ccc3OC)CCC(=O)N2c2ccc(OC)cc2)cc1 (stereo not given) | -2.7 | -0.2 | . | 1.3 | -1.3 | . | .
O=C(O)c1ccc(-c2nc(-c3ccccc3)cs2)cc1 | 2.3 | 2.7 | 6.5* | 13.4* | -0.5 | 8.8 | 0.5
CCn1ncc2c(=O)c(C(=O)c3ccccc3)c[nH]c21 | -0.9 | 1.4 | . | 3.3 | -0.6 | . | .
CCCN1C(=O)c2cc(C(=O)NC3CCCCCC3)ccc2C1O (stereo not given) | 3.3 | 3.8* | 2.0 | 17.6* | 0.2 | 14.3* | 0.7
COc1ccccc1/C=C/CN1CCSCC1 | -0.5 | 0.3 | 0.0 | 15.9* | -1.0 | 0.0 | 0.1
O=c1oc2ccccc2cc1-c1cn2cccnc2n1 | 4.0 | 4.1* | 0.9 | 14.3* | 0.3 | 18.1* | 0.8
O=C(NC1=N[C@@]2(C=C3CCCCC3n3c(=O)n(-c4ccccc4)c(=O)n32)[C@H](Cc2ccccc2)N1Cc1ccccc1)c1ccccc1 (stereo not given in full) | -1.9 | 0.0 | . | -1.9 | -1.4 | . | .
COc1ccccc1Cc1c(-c2cccc(Cl)c2)nc2ccc(C)cn12 | 2.3 | 2.9 | . | 14.9* | -0.4 | 4.5 | 0.2
C/C(=N/NC(=O)c1ccoc1C)c1ccc(NC(=O)c2ccncc2)cc1 | 6.4* | 3.8* | 2.0 | 17.4* | 1.3* | 9.4 | 0.3
O=C(c1ccccc1I)N1CCC(Oc2cccnc2)CC1 | -1.2 | 1.2 | . | 3.0 | -1.9 | . | .
COc1cc(OC)c(NC(=O)CCCn2c(=O)oc3ccccc32)cc1Cl | -0.5 | -0.1 | -0.4 | 1.4 | -0.9 | . | .
Cc1c(C(O)(c2ccccc2)c2ccccc2)[n+]2ccccc2n1C | -1.4 | . | . | -2.1 | -1.3 | . | .
C/C(=N\NC(=O)c1ccco1)c1ccc(NC(=O)c2ccccc2)cc1 | 1.5 | 2.5 | -0.1 | 13.9* | -0.1 | 6.2 | 0.2
C/C(=N/N=C1/NC(=O)CC(C(=O)Nc2ccccc2)S1)c1cccs1 (stereo not given) | -0.2 | -0.1 | -1.2 | 13.5* | -1.1 | -0.3 | -0.1
O=C(Cc1ccccc1[N+](=O)[O-])NCc1ccccc1Cl | 4.0 | 3.5 | 0.5 | 13.7* | 0.1 | 13.7* | 0.4
O=C(N[C@H](C(=O)N1CCC[C@H]1C(=O)NCCc1ccccc1Cl)C1CCCCC1)C1CC1 | -2.0 | -1.0 | . | 0.8 | -1.4 | . | .
SMILES | hcDAF-12 act | DAX1 inh-1 | DAX1 inh-2 | hgDAF-12 ag | ssDAF12 agonist | hgDAF12 conf | LXRb DAF12 ctr
O=C(N/N=C/c1cccc(O)c1)c1ccccc1O | 3.1 | 1.7 | 1.6 | 15.6* | -0.3 | 9.0 | 0.3
Cc1ccc(SCn2nnc3ccccc3c2=O)c(C)c1 | -0.2 | 1.1 | 1.1 | 14.4* | -0.8 | 11.5* | 0.3
CC(C)(C)c1ccc(OCCn2ccccc2=O)cc1 | 6.2* | 2.9 | 1.2 | 15.6* | -0.1 | 17.3* | 0.7
Cc1ccc(-c2nc(-c3ccncc3)no2)cc1C | 2.3 | 1.8 | 4.0 | 17.6* | 0.5 | 18.6* | 0.9
Cc1ccc2nc(-c3cccc(N)c3)[nH]c2c1 | 4.8 | 3.6 | -1.5 | 9.7 | -0.3 | . | .
Cc1cccc(-c2noc(C3CCCCC3)n2)c1 | 0.8 | 0.5 | -0.6 | 3.0 | 0.3 | . | .
COc1ccccc1N1CCN(C(=O)c2cc3c(s2)-c2ccccc2OC3)CC1 | 0.6 | -0.1 | 2.1 | 2.8 | -0.9 | . | .
CCOC(=O)Cc1csc(NC(=O)c2ccco2)n1 | 0.8 | 3.2 | 1.3 | 13.3* | -1.2 | 4.4 | 0.3
CC1CN(c2nc3ccccc3nc2SCC(=O)N2CCN(S(=O)(=O)c3ccccc3)CC2)CC(C)O1 (stereo not given) | -3.9 | -3.6 | . | -3.8 | -2.2 | . | .
CC1SC(C)C(=O)N(CC(=O)Nc2ccc3c(c2)OCO3)C1=O (stereo not given) | 0.1 | -1.5 | 0.8 | 14.0* | -1.4 | 2.9 | 0.1
COC(=O)c1sccc1-c1ccc(C(=O)Nc2ccccc2)o1 | 5.5 | 2.3 | 2.5 | 13.3* | -0.4 | 12.5* | 0.5
O=C(Nc1ccccc1)c1ccc(-c2ccccc2Cl)o1 | 4.6 | 2.7 | 3.7 | 13.2* | 0.1 | 13.0* | 0.4
C/C(=N/NC(=O)c1cc(C(C)C)[nH]n1)c1cccs1 | 6.1* | 3.0 | 0.7 | 13.7* | 0.2 | 16.1* | 1.0
COC(=O)C1CN(Cc2ccc(OC)cc2)CCS(=O)(=O)N1Cc1ccc(C(F)(F)F)cc1 (stereo not given) | -2.9 | -2.3 | . | -4.4 | -2.0 | . | .
O=C(Cc1ccccc1)NCc1ccc2c(c1)OCO2 | 0.8 | 0.5 | 0.4 | 6.2 | -0.7 | . | .
S=C(c1ccc(-c2cccc(Cl)c2)o1)N1CCCCC1 | 6.3* | 4.2* | 1.9 | 26.7* | 1.1* | 21.1* | 0.8
C[C@@H]1CN([C@H](C)CO)C(=O)c2cc(NC(=O)Nc3ccccc3)ccc2O[C@@H](C)CCCCO[C@H]1CN(C)S(C)(=O)=O | -1.3 | 0.3 | . | -4.3 | -1.4 | . | .
CC(=O)Oc1ccc(-c2csc(Nc3ccccn3)n2)cc1 | 5.5 | 3.9* | 1.7 | 15.9* | 0.1 | 14.5* | 1.1
Cc1cccnc1NC(=O)c1ccc(S(=O)(=O)N2CCCCCC2)cc1 | -0.1 | -0.3 | 1.2 | 1.2 | -0.8 | . | .
C/C(=N/NC(=O)c1cnccn1)c1ccncc1 | 0.4 | 0.5 | 0.1 | 5.8 | -0.5 | . | .
CCCCn1nc2cc(C(=O)NCCc3cccs3)ccc2c1OCC | -0.8 | 0.4 | 0.2 | 1.4 | -1.7 | . | .
C=CCN1C(=S)CC(c2ccccc2)=Nc2ccccc21 | -0.5 | -0.1 | -1.1 | 14.4* | -0.7 | -0.5 | 0.0
